Reference: the supplement of paper PMC4466140

Legend:
Assay in all cases: SPOT peptide array binding signal intensity (averaged, normalized) (arbitrary units (background-subtracted, floor 0; scale differs between SH3 domains)); higher = stronger binding of the SH3 domain to the peptide
[1] = biological target: AgAbp1
In short: (§1)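 Four yeast species supplied the SH3 domains, which were expressed as GST fusions in E. coli BL21(DE3) and purified on glutathione Sepharose. Incubation with cellulose membranes carrying synthetic 15-mer peptides, cysteines exchanged for serines, ran overnight at 4°C at 10 μg/ml in TBS-based blocking buffer. Binding signal is reported as normalized, background-subtracted spot intensity averaged over replicates, in arbitrary units not shared between domains.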

[2] = biological target: AgBbc1
In short: as §1

[3] = biological target: AgBem1-D1
In short: as §1

[4] = biological target: AgBzz1-D1
In short: as §1

[5] = biological target: AgBzz1-D2
In short: as §1

[6] = biological target: AgCyk3
In short: as §1

[7] = biological target: AgFus1
In short: as §1

[8] = biological target: AgHof1
In short: as §1

[9] = biological target: AgHse1
In short: as §1

[10] = biological target: AgLsb1
In short: as §1

[11] = biological target: AgLsb4
In short: as §1

[12] = biological target: AgMyo5
In short: as §1

[13] = biological target: AgNbp2
In short: as §1

[14] = biological target: AgRvs167
In short: as §1

[15] = biological target: AgSho1
In short: as §1

[16] = biological target: AgSla1-D1-D2
In short: as §1

[17] = biological target: AgSla1-D3
In short: as §1

[18] = biological target: CaAbp1-D1
In short: as §1

[19] = biological target: CaAbp1-D2
In short: as §1

[20] = biological target: CaBbc1
In short: as §1

[21] = biological target: CaBem1-D1
In short: as §1

[22] = biological target: CaBzz1-D1
In short: as §1

[23] = biological target: CaBzz1-D2
In short: as §1

[24] = biological target: CaCyk3
In short: as §1

[25] = biological target: CaFus1
In short: as §1

[26] = biological target: CaHof1
In short: as §1

[27] = biological target: CaHse1
In short: as §1

[28] = biological target: CaLsb1
In short: as §1

[29] = biological target: CaLsb4
In short: as §1

[30] = biological target: CaMyo5
In short: as §1

[31] = biological target: CaNbp2
In short: as §1

[32] = biological target: CaRvs167
In short: as §1

[33] = biological target: CaRvs167-3
In short: as §1

[34] = biological target: CaSho1
In short: as §1

[35] = biological target: CaSla1-D1-D2
In short: as §1

[36] = biological target: CaSla1-D3
In short: as §1

[37] = biological target: ScAbp1
In short: as §1

[38] = biological target: ScBbc1
In short: as §1

[39] = biological target: ScBem1-D1
In short: as §1

[40] = biological target: ScBzz1-D1
In short: as §1

[41] = biological target: ScBzz1-D2
In short: as §1

[42] = biological target: ScCyk3
In short: as §1

[43] = biological target: ScFus1
In short: as §1

[44] = biological target: ScHof1
In short: as §1

[45] = biological target: ScHse1
In short: as §1

[46] = biological target: ScLsb1
In short: as §1

[47] = biological target: ScLsb2
In short: as §1

[48] = biological target: ScLsb3
In short: as §1

[49] = biological target: ScLsb4
In short: as §1

[50] = biological target: ScMyo3
In short: as §1

[51] = biological target: ScMyo5
In short: as §1

[52] = biological target: ScNbp2
In short: as §1

[53] = biological target: ScPex13
In short: as §1

[54] = biological target: ScRvs167
In short: as §1

[55] = biological target: ScSho1
In short: as §1

[56] = biological target: ScSla1-D1-D2
In short: as §1

[57] = biological target: ScSla1-D3
In short: as §1

[58] = biological target: SpAbp1-D1
In short: as §1

[59] = biological target: SpBbc1
In short: as §1

[60] = biological target: SpBzz1-D1
In short: as §1

[61] = biological target: SpBzz1-D2
In short: as §1

[62] = biological target: SpCyk3
In short: as §1

[63] = biological target: SpHof1
In short: as §1

[64] = biological target: SpHof1-2
In short: as §1

[65] = biological target: SpHof1-3
In short: as §1

[66] = biological target: SpHse1
In short: as §1

[67] = biological target: SpLsb1
In short: as §1

[68] = biological target: SpLsb4
In short: as §1

[69] = biological target: SpMyo1
In short: as §1

[70] = biological target: SpNbp2
In short: as §1

[71] = biological target: SpPex13
In short: as §1

[72] = biological target: SpRvs167
In short: as §1

[73] = biological target: SpSla1-D1-D2
In short: as §1

[74] = biological target: SpSla1-D3
In short: as §1

TKHKAPPPPPPTAET
SPOT peptide array binding signal intensity [1]: 1 | SPOT peptide array binding signal intensity [2]: ≤ 0 | SPOT peptide array binding signal intensity [3]: ≤ 0 | SPOT peptide array binding signal intensity [4]: 2000 | SPOT peptide array binding signal intensity [5]: 338 | SPOT peptide array binding signal intensity [6]: ≤ 0 | SPOT peptide array binding signal intensity [7]: ≤ 0 | SPOT peptide array binding signal intensity [8]: ≤ 0 | SPOT peptide array binding signal intensity [9]: 4 | SPOT peptide array binding signal intensity [10]: ≤ 0 | SPOT peptide array binding signal intensity [11]: ≤ 0 | SPOT peptide array binding signal intensity [12]: 21.8 | SPOT peptide array binding signal intensity [13]: 39.5 | SPOT peptide array binding signal intensity [14]: 4 | SPOT peptide array binding signal intensity [15]: ≤ 0 | SPOT peptide array binding signal intensity [16]: 3 | SPOT peptide array binding signal intensity [17]: 774 | SPOT peptide array binding signal intensity [18]: 12 | SPOT peptide array binding signal intensity [19]: ≤ 0 | SPOT peptide array binding signal intensity [20]: ≤ 0 | SPOT peptide array binding signal intensity [21]: 42.5 | SPOT peptide array binding signal intensity [22]: 4620 | SPOT peptide array binding signal intensity [23]: 3490 | SPOT peptide array binding signal intensity [24]: 1 | SPOT peptide array binding signal intensity [25]: 4.5 | SPOT peptide array binding signal intensity [26]: 1 | SPOT peptide array binding signal intensity [27]: 5.5 | SPOT peptide array binding signal intensity [28]: ≤ 0 | SPOT peptide array binding signal intensity [29]: ≤ 0 | SPOT peptide array binding signal intensity [30]: 0.25 | SPOT peptide array binding signal intensity [31]: ≤ 0 | SPOT peptide array binding signal intensity [32]: ≤ 0 | SPOT peptide array binding signal intensity [33]: 4 | SPOT peptide array binding signal intensity [34]: ≤ 0 | SPOT peptide array binding signal intensity [35]: 6.5 | SPOT peptide array binding signal intensity [36]: ≤ 0 | SPOT peptide array binding signal intensity [37]: 1.5 | SPOT peptide array binding signal intensity [38]: ≤ 0 | SPOT peptide array binding signal intensity [39]: 3 | SPOT peptide array binding signal intensity [40]: 5910 | SPOT peptide array binding signal intensity [41]: 5 | SPOT peptide array binding signal intensity [42]: ≤ 0 | SPOT peptide array binding signal intensity [43]: 18 | SPOT peptide array binding signal intensity [44]: ≤ 0 | SPOT peptide array binding signal intensity [45]: ≤ 0 | SPOT peptide array binding signal intensity [46]: 0.25 | SPOT peptide array binding signal intensity [47]: ≤ 0 | SPOT peptide array binding signal intensity [48]: ≤ 0 | SPOT peptide array binding signal intensity [49]: ≤ 0 | SPOT peptide array binding signal intensity [50]: 160 | SPOT peptide array binding signal intensity [51]: 112 | SPOT peptide array binding signal intensity [52]: 3.5 | SPOT peptide array binding signal intensity [53]: 0.75 | SPOT peptide array binding signal intensity [54]: 1.5 | SPOT peptide array binding signal intensity [55]: 2.5 | SPOT peptide array binding signal intensity [56]: ≤ 0 | SPOT peptide array binding signal intensity [57]: 4 | SPOT peptide array binding signal intensity [58]: ≤ 0 | SPOT peptide array binding signal intensity [59]: 2 | SPOT peptide array binding signal intensity [60]: 240 | SPOT peptide array binding signal intensity [61]: 6.25 | SPOT peptide array binding signal intensity [62]: 0.5 | SPOT peptide array binding signal intensity [63]: 1 | SPOT peptide array binding signal intensity [64]: ≤ 0 | SPOT peptide array binding signal intensity [65]: ≤ 0 | SPOT peptide array binding signal intensity [66]: ≤ 0 | SPOT peptide array binding signal intensity [67]: 0.5 | SPOT peptide array binding signal intensity [68]: ≤ 0 | SPOT peptide array binding signal intensity [69]: 215 | SPOT peptide array binding signal intensity [70]: 14.5 | SPOT peptide array binding signal intensity [71]: ≤ 0 | SPOT peptide array binding signal intensity [72]: ≤ 0 | SPOT peptide array binding signal intensity [73]: 2 | SPOT peptide array binding signal intensity [74]: 1

LYEAMPPTLPHRDWK
SPOT peptide array binding signal intensity [1]: 1 | SPOT peptide array binding signal intensity [2]: 2.5 | SPOT peptide array binding signal intensity [3]: 13.5 | SPOT peptide array binding signal intensity [4]: ≤ 0 | SPOT peptide array binding signal intensity [5]: ≤ 0 | SPOT peptide array binding signal intensity [6]: 2 | SPOT peptide array binding signal intensity [7]: 33 | SPOT peptide array binding signal intensity [8]: 0.5 | SPOT peptide array binding signal intensity [9]: 50 | SPOT peptide array binding signal intensity [10]: 30.5 | SPOT peptide array binding signal intensity [11]: 518 | SPOT peptide array binding signal intensity [12]: 0.5 | SPOT peptide array binding signal intensity [13]: 154 | SPOT peptide array binding signal intensity [14]: 30.2 | SPOT peptide array binding signal intensity [15]: 26.5 | SPOT peptide array binding signal intensity [16]: ≤ 0 | SPOT peptide array binding signal intensity [17]: ≤ 0 | SPOT peptide array binding signal intensity [18]: 8 | SPOT peptide array binding signal intensity [19]: 1.5 | SPOT peptide array binding signal intensity [20]: 16.5 | SPOT peptide array binding signal intensity [21]: 16 | SPOT peptide array binding signal intensity [22]: 50.5 | SPOT peptide array binding signal intensity [23]: 27.2 | SPOT peptide array binding signal intensity [24]: ≤ 0 | SPOT peptide array binding signal intensity [25]: 327 | SPOT peptide array binding signal intensity [26]: 0.5 | SPOT peptide array binding signal intensity [27]: 150 | SPOT peptide array binding signal intensity [28]: 0.5 | SPOT peptide array binding signal intensity [29]: 806 | SPOT peptide array binding signal intensity [30]: 12
